FLuc modulator: counter-screen for miR-21 project: firefly luciferase inhibitors or activators | Potency, µM (top dose mostly 57.5 µM), most hits filed as inhibitors | 360,000 tested, 6.9% active | purified FLuc, Km substrates, luminescence inhibition | AID 588342; note: nearly all actives have a fitted effect of over 55% in size
Target sequence (P08659 whole entry, looked up): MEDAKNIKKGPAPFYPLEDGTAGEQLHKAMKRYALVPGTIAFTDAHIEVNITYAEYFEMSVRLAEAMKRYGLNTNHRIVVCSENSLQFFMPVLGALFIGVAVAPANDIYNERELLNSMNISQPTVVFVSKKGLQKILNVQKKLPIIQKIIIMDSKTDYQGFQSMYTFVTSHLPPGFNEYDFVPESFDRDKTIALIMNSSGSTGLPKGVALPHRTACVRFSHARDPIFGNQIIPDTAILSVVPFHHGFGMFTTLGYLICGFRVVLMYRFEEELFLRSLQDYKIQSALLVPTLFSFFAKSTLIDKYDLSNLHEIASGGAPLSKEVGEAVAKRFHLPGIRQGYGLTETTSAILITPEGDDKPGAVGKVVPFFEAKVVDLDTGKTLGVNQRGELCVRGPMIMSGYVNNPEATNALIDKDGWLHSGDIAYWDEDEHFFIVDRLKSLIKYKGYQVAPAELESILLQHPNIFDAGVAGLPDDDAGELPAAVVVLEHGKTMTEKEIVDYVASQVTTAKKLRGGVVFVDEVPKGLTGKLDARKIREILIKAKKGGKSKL
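Biochemical qHTS of compounds, final roughly 60 µM downward over six points, against 10 nM purified firefly luciferase using Km concentrations of substrates (10 uM D-luciferin, 10 uM ATP) in Tris acetate pH 7.5 buffer; luminescence output.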
ELG1 genotox: inducers of genotoxicity in HEK293T ELG1-luciferase cells. 330,000 tested, 1.3% active. HEK293T ELG1-luciferase reporter, luminescence, 16 h. Potency, µM (top dose mostly 46 µM), actives largely listed as activators; note: nearly all actives have a fitted effect of over 60% in size
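HEK293T cells expressing luciferase-tagged ELG1 were treated with compound or DMSO for 16 hr at 37°C. Luciferase activity was then read after 30 min with ONE-Glo at room temperature; rising signal flags genetic stress.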
NPC1 prom act: activators of NPC1 promoter; Potency, µM (top dose mostly 9.22 µM), usual class: activators; Huh7 NPC1 promoter luciferase reporter, 24 h; 320,000 tested, 2.4% active; note: nearly all actives have a fitted effect of over 60% in size
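Luciferase expression driven by the NPC1 promoter was measured in stably transfected Huh7 cells after a 24 h compound incubation, using a luciferase reagent and a luminescence read.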
SMN2 splice up: enhancers of SMN2 splice variant expression; 210,000 tested, 2.8% active; HEK293 SMN2-luciferase splicing reporter, luminescence, 30-36 h; Potency, µM (series often up to 46.1 µM), most hits filed as activators; AID 1458; note: nearly all actives have a fitted effect of over 55% in size
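qHTS luciferase splicing reporter: luminescence rises when SMN2 exon 7 is included in transfected HEK293 cells. Compound exposure lasted 30-36 h at 37C, with 4.5 mM final sodium butyrate as control, followed by a ONE-Glo read.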
Rab9 prom act: activates the Rab9 promoter. Huh7 Rab9 promoter-luciferase reporter, luminescence, 24 h. Potency, µM (top dose mostly 9.22 µM), most hits filed as activators. 320,000 tested, 2.8% active; note: nearly all actives have a fitted effect of over 60% in size
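Huh7 cells stably carrying a Rab9 promoter-luciferase reporter, 1500 cells per well in OP-MEM I with 10% FBS, treated with compound 24 hours at 37C. Luciferase activity read by luminescence after 10 minutes with Amplite reagent.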
KinaseGlo FLuc: blocks Kinase-Glo luciferase, a counter-screen artifact. Kinase-Glo luciferase, ATP luminescence, 8 min. AID 1379. Q27757. Potency, µM (series often up to 38.3 µM), usual class: inhibitors. 200,000 tested, 0.28% active; note: nearly all actives have a fitted effect of over 60% in size
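Inhibition of Kinase-Glo luciferase light generation was assessed at 10 uM ATP in pH 7.2 imidazole buffer, with luminescence measured after eight minutes at ambient temperature.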
Numbers stand for hits; n = inactive; u = inconclusive; x = no result given; [ ] = another dose, or the depositor's remark. Hits are enriched below; roughly 7.3% of the tested compounds scored in any of these assays. Calls come from the whole dose curve; as a rule, active = well fitted curve in the direction sought with a large enough effect; inconclusive = small, poorly fitted or top-dose-only effect, or another doubt; inactive = no such curve, though single readings can be large; an effect the other way counts as inactive or inconclusive.

SMILES	FLuc modulator	ELG1 genotox	NPC1 prom act	SMN2 splice up	Rab9 prom act	KinaseGlo FLuc
Cc1ccc(C2=CC(c3cccs3)n3nnnc3N2)cc1 (configuration not stated)	n	n	5µM	n	u	n
CCN(Cc1ccccc1)C(=O)c1ccc(C(=O)N(CC)Cc2ccccc2)cc1	n	n	n	x	n	x
O=C(CCl)Nc1ccccc1C(=O)Nc1ccc2c(c1)OCO2	n	n	0.708µM	x	0.398µM	x
C=CCOc1c(OC)cc(/C=N/Nc2cccc(C(=O)O)c2)c(Br)c1Br	u	u	2.5µM	14µM	3.2µM	n
CC1=CCC(COC(=O)Nc2ccccc2)CC1 (configuration not stated)	6.7µM	u	2.8µM	18µM	4µM	u
COc1ccc(Nc2ncnc3ccccc23)cc1	15.1µM	n	3.16µM	11.2µM	2.82µM	n
O=C(Cc1cccs1)NCc1ccccc1Br	19µM	u	u	x	3.98µM	x
CCCCNc1nc(C)nc2c1nc(-c1ccccc1)n2CCCN1CCCCC1C (configuration not stated)	x	x	x	n	x	n
O=C(CSc1nnc(-c2ccco2)n1Cc1ccccc1)OC1CCCCC1	9.53µM	u	u	u	3.16µM	n
O=C(NC1CCCCC1)C(=O)c1c[nH]c2ccccc12	11µM	15µM	u	x	3.2µM	x
Cc1nnc(SCC(=O)Nc2ccc3[nH]c(=O)[nH]c3c2)s1	n	n	n	x	n	x
COc1ccccc1C(=O)NC(=O)Nc1cccc(Cl)c1	2.7µM	u	u	x	4µM	x
O=C(Cn1c(=O)nc(-c2ccccc2F)c2cc(Cl)ccc21)NCCCc1ccccc1	n	x	x	n	x	x
COc1cccc(C(=O)N/N=C(/c2ccccc2)c2ccccn2)c1	19µM	n	n	n	n	n
Cc1sc2c(c1C)C(=O)NC(c1cccc(O)c1)N2 (configuration not stated)	15µM	n	n	u	n	n
O=c1c2c3c(sc2ncn1/N=C/c1ccco1)CCCC3	n[2.3 µM]	n	n	u	n	n
CCn1c(=N)n(CC(=O)c2ccc(Cl)c(Cl)c2)c2ccccc21	u	n	4.5µM	x	4µM	x
Nc1nnc(-c2cccc(F)c2)s1	n	n	n	x	n	x
CCOc1ccc(Nc2nc3ccccc3n3cnnc23)cc1	13.5µM	n	n	x	n	x
COc1ccc(/C=C/C(=O)NCC2COc3ccccc3O2)c(OC)c1 (configuration not stated)	24µM	n	n	n	n	n
COc1ccc2[nH]cc(CCO)c2c1	x	x	x	n	x	x
CC(=O)c1ccc(NC(=O)c2noc3c2CCC3)cc1	12µM	n	0.79µM	u	u	n
CCOC(=O)C1CCN(C(C(=O)Nc2ccc3c(c2)OCCO3)c2ccccc2)CC1 (configuration not stated)	n	n	n	n	n	n
Cc1ccc2c(CN3CCN(C(=O)c4ccc(Br)cc4)CC3)cc(=O)oc2c1	n	x	x	n	x	x
Cc1ccc(-n2c(=O)c3c(c4cc(C)ccc4n3C)n(CC(=O)NCCC3=CCCCC3)c2=O)cc1	n	x	x	x	x	x
SMILES	FLuc modulator	ELG1 genotox	NPC1 prom act	SMN2 splice up	Rab9 prom act	KinaseGlo FLuc
CC(C)c1nn2c(N)c(/C=C3\C=Nc4ccccc43)c(=O)nc2s1	u	n	n	x	n	x
CN(C)c1ccc(C(=O)c2ccccc2)cc1	11µM	n	u	n	3.2µM	n
COc1cc(OC)c(NC(=O)CCc2nc(C3=CCN(Cc4cccc(Cl)c4)CC3)no2)cc1Cl	n	x	x	x	x	x
COc1cc(CCC(=O)NCc2ccc3c(c2)CCN3C(=O)c2cccc(C)c2)cc(OC)c1OC	n	x	x	x	x	x
COc1cc(/C=C2\CCC/C(=C\c3ccc(O)c(OC)c3)C2=O)ccc1O	19µM	n	n	x	n	x
CCOc1ccc(C(CC(=O)Nc2cc(C)c(Cl)cc2OC)N2Cc3ccccc3C2=O)cc1OC (configuration not stated)	n	x	x	x	x	x
Cc1ccc(C(=O)CSc2cnc3ccccc3n2)cc1C	7.6µM	9.2µM	n	n	n	n
COc1cccc(C(=O)Nc2ccccc2-c2nnc(-c3ccc(C(C)(C)C)cc3)o2)c1	n	x	x	n	x	x
Cc1ccccc1C(=O)NC1CCCCCCC1	12µM	16µM	2.8µM	x	2.5µM	x
O=C(Nc1cccc(Cl)c1)N1CCCCCC1	u	u	n	x	n	x
O=C(NCCCn1ccnc1)c1cc2ccccc2oc1=O	n	n	n	n	n	n
Cc1ccc(CN(CC(=O)NC2CCCC2)C(=O)CSc2nnc(COc3ccccc3)o2)cc1	n	n	n	n	n	n
COC(=O)C1=C(C(=O)OC)[C@@H]2N(Cc3ccccc3)c3ccccc3[C@@]23C[C@@H](C(=O)OC)N(S(=O)(=O)c2cccs2)C3=N1	x	x	x	n[9.22 µM]	x	n[7.66 µM]
Cc1sc(NC(=O)c2cccs2)nc1-c1ccccc1	10.7µM	n	n	x	u	x
Nc1nc(SCC(=O)O)[nH]c(=O)c1N	x	x	x	n[9.22 µM]	x	n[7.66 µM]
Cc1ccc2nc(-c3ccc(NC(=O)CSc4nccc(=O)[nH]4)cc3)sc2c1	2.7µM	u	1.4µM	8.9µM	0.4µM	n
O=c1oc2ccccc2cc1-c1nc(-c2cccc(Cl)c2)cs1	n	x	x	x	x	x
CCCCCC(=O)Nc1ccc2oc(-c3cncc(Br)c3)nc2c1	n	u	0.708µM	11.2µM	1.58µM	n
Cc1cccc(NC(=O)Nc2cccs2)c1C	u	x	x	n	x	x
N=C1[C@@H](O)[C@]2(I)c3ccccc3N3C(=N)[C@H](O)[C@@H]4c5ccccc5N1[C@@H]4[C@@H]32	x	x	x	n[9.22 µM]	x	n[7.66 µM]
O=C(O)c1ccc(/C=C2\COc3ccccc3C2=O)cc1	19µM	n	n	x	n	x
O=C(NCCc1ccccc1)c1cc(Sc2cccc(Cl)c2)nc2ccccc12	n	x	x	x	x	x
Cc1ccc(CNC(=O)CCCN2C(=O)COc3ccc(C)cc32)cc1	n	x	x	x	x	x
COc1ccc(/C=N/NS(=O)(=O)c2ccc(C)cc2)cc1OC(=O)c1ccccc1	n	x	x	n	x	n
O=C(Nc1cccc(NC(=O)c2ccc(-c3cccc(Br)c3)o2)c1)c1ccco1	u	n	n	n	n	n
SMILES	FLuc modulator	ELG1 genotox	NPC1 prom act	SMN2 splice up	Rab9 prom act	KinaseGlo FLuc
O=C(CN1C(=O)COc2ccc(S(=O)(=O)N3CCOCC3)cc21)N1CCN(c2ccc(F)cc2)CC1	n	x	x	n	x	x
CC1(C)Cc2nc3sc4c(SCC(=O)NCc5ccccc5)ncnc4c3cc2CO1	2.69µM	4.11µM	n	u	n	n
COc1cc(-c2noc(-c3ccc(N4CCOCC4)c([N+](=O)[O-])c3)n2)cc(OC)c1OC	19µM	x	x	x	x	x
COc1ccc(C(=O)COC(=O)c2nn(C)cc2Cl)cc1	17µM	u	n	x	n	x
CC1CSc2ccccc2NC1=S (configuration not stated)	n	n	n	n	n	n
O=[N+]([O-])c1cccc(C(F)(F)F)c1	x	x	x	n	x	x

Screening results from PubChem BioAssay.
